Results: PubChem BioAssay
Where “and” joins values, the source holds several entries; their conditions need not be identical. Identical values can stand only once. Calls of active or inactive are those of the source.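 How the source made its calls, unless noted: active means inhibition at or above 50% relative to wild type and mutant plate controls; inactive means inhibition below 50%.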

Legend:
[1] = inhibitors of TNFa-induced NFkB p65 translocation, primary screen, imaging, HUVEC, MLSMR starter and 10KST1 sets (AID 438;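 active means inhibition above 20% together with a positive visual image hit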;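 further: compound added about 3h40 before a 20 min TNFalpha stimulation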;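 on inhibition: signal is the nuclear over cytoplasmic p65 intensity ratio per well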); details: HUVEC TNFa-induced p65 nuclear translocation; cell count: measured here: nuclei count (cytotoxicity indicator), at 2.08 µM; inhibition: at 2 µM, stronger effect = higher value, 0% TNFa-plus-vehicle, 100% no-TNFa wells
[2] = reduction of polyQ htt aggregates in cells – imaging, exon1htt(103Q)mCFP cells, high-content imaging, primary screen (AID 483;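 active means visual image review flags a hit and inhibition of aggregation exceeds 20%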;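 further: compound exposure lasted 3 days before fixation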;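 on nuclei count: percent of the per-plate median nuclei count of sample wells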); details: exon1htt(103Q)mCFP cell line, aggregate imaging, at 2 µM; inhibition of aggregation: stronger effect = higher value; nuclei count: measured here: cell count, toxicity
[3] = endothelial E-selectin expression blockers – imaging, HUVEC, immunofluorescence, MLSMR starter and 10KST1 sets, primary screen (AID 487;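 active means visually confirmed hit in the image check and inhibition above 20%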;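 on inhibition: signal is fraction of cell area covered by stained E-selectin grains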;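 on nuclei count: 100% = median nuclei count of all wells on the same plate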); details: HUVEC TNFalpha-induced E-selectin immunofluorescence imaging, at 2 µM; inhibition: stronger effect = higher value; nuclei count: measured here: cell number, toxicity
[4] = Primary imaging screen for DUSP6 inhibitors that restore phospho-Erk in transfected HeLa cells, chemical complementation (AID 609;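 active means compounds giving at least 50% inhibition in the cell-based MKP-3 phosphatase rescue imaging test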;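 on inhibition: phospho-Erk level distribution per well compared with pooled transfected vehicle control wells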); details: HeLa MKP-3 transfected, phospho-Erk imaging KS statistic, at 10 µM, cells stimulated with TPA for 15 min
[5] = target: Dual specificity protein phosphatase 6 (Homo sapiens) (UniProt Q16828); test: as above; details: HeLa MKP-3 transfected, phospho-Erk imaging KS statistic; at 10 µM; stronger effect = higher value; cells stimulated with TPA for 15 min
Dual specificity protein phosphatase 6 (Homo sapiens), sequence (Q16828 whole entry, looked up): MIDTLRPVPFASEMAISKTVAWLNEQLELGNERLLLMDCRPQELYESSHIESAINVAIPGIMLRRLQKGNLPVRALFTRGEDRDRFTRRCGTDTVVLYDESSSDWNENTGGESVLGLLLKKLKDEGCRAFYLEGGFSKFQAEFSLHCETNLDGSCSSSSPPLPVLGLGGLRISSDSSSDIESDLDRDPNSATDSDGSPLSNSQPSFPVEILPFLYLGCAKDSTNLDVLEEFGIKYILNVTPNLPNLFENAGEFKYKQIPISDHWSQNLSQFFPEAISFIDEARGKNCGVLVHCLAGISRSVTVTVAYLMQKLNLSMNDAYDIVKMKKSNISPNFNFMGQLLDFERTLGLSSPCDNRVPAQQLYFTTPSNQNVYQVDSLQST

[6] = target: Voltage-gated potassium channel subunit beta-2 (Rattus norvegicus) (UniProt P62483); test: inhibitors of rat Kvbeta2 reductase activity – biochemical, NADPH fluorescence, primary screen (AID 622;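 active means fluorescence slope higher than the sample average by over 3 SD, cut at about -0.22 in these data, passing the limit was not always enough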;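 further: slope of raw intensity against log time taken from 70 to 1610 s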); details: recombinant KvBeta, 4-cyanobenzaldehyde reduction, at 10 µM, stronger effect = higher value
Voltage-gated potassium channel subunit beta-2 (Rattus norvegicus), sequence (P62483 whole entry, looked up): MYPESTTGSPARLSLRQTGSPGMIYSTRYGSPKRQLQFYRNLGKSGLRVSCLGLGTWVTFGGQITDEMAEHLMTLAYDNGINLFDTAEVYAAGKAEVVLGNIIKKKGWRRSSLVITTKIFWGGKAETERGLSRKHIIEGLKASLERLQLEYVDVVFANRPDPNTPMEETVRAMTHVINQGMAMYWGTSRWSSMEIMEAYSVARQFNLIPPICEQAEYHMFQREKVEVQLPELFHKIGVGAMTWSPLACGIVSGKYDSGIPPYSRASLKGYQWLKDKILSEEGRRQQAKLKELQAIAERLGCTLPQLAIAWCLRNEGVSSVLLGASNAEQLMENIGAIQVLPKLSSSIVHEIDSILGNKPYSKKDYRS

[7] = target: Voltage-gated potassium channel subunit beta-2 (Rattus norvegicus) (UniProt P62483); test: enhancers of rat Kvbeta2 NADPH turnover – biochemical, NADPH fluorescence, primary screen (AID 623;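 active means NADPH fluorescence slope more negative than the mean of all samples by about 3 SD, 99.7% confidence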;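 further: fluorescence intensity change per second fitted from 20 to 320 s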); details: Recombinant KvBeta, NADPH fluorescence decrease slope, 10 min; at 10 µM; stronger effect = lower value
[8] = target: Alpha-2C adrenergic receptor (Homo sapiens) (UniProt P18825); test: compounds altering alpha2C-coupled GIRK flux – cell-based, HEK293 alpha2C/GIRK1/2, thallium flux, primary screen (AID 624;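 active means fluorescence slope after compound addition differing from the mean of all screened samples at 99.7% confidence, in either direction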;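 further: slope of fluorescence ratio to pre-addition baseline per second over 15 to 24 s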); details: thallium flux BTC fluorescence, at 10 µM, actives lie on both sides
Alpha-2C adrenergic receptor (Homo sapiens), sequence (P18825 whole entry, looked up): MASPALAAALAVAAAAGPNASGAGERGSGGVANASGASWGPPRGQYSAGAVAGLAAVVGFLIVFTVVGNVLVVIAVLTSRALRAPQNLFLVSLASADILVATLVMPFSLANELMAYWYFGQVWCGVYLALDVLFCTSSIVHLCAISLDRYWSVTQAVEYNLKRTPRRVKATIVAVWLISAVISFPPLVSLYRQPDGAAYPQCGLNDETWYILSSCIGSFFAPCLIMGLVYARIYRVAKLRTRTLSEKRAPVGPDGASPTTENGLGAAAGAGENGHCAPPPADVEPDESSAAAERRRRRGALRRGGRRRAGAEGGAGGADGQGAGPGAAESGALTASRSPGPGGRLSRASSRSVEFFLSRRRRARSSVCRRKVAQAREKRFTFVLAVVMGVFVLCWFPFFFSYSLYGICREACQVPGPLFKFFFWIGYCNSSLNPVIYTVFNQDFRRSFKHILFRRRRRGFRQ

[9] = inhibitors of larval lipid processing in zebrafish, primary screen, whole organism, PED6 fluorescence, gall bladder and intestine (AID 686;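 active means a full or partial loss of lipid-probe fluorescence in the fish gall bladder, intestine or both, judged by eye; inactive means no fluorescence loss, or compound toxic to the fish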;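 further: larvae 5 to 7 days old with five fish per well; signal comes from phospholipase A2 cleavage of quenched PED6 carried via bile; overnight exposure to compound and PED6 before scoring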); details: Zebrafish larvae PED6 lipid processing, fluorescence scoring; screened at 20 µM (by protocol)
[10] = loss of swimming-algae plug formation – whole organism, Chlamydomonas reinhardtii, WT vs cilia-less mutant, absorbance, 96-well, primary screen (AID 463189); details: Chlamydomonas reinhardtii gravitaxis, OD600 absorbance, 2 days; at 10 µM; stronger effect = higher value;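 further: 0% = wild type cc124 cells in DMSO and 100% = ciliumless bld1 mutant cells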
[11] = blockers of RIG-like receptor reporter activation – cell-based, Sendai virus stimulus, luciferase, 10K MLSCN set, TLR/RLR signaling modifier project, primary screen (AID 602276;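 active means inhibition at or above 50% at 10 µM; inactive means inhibition below 50%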;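 further: firefly luciferase from ISG56 promoter only with Renilla not read in this screen; 0% = Sendai virus plus DMSO and 100% = medium plus DMSO without virus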); details: HEK293 RL24 IRF3 luciferase reporter, at 10 µM, stronger effect = higher value
[12] = TLR3 IRF3 reporter activation blockers – cell-based, poly I:C stimulus, luciferase, 10K MLSCN set, primary screen (AID 602277;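 active means inhibition of the reporter signal at or above 50%; inactive means inhibition below 50%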); details: HEK293-TLR3 RL24 IRF3 luciferase reporter, at 10 µM, stronger effect = higher value
[13] = measured here: cell density z-score
[14] = measured here: nuclear c-Myc green intensity z-score
[15] = measured here: nuclear pErk red intensity z-score, stronger effect = higher value

Structure (SMILES)	cell count [1]	inhibition [1]	inhibition of aggregation [2]	nuclei count [2] [%]	inhibition [3]	nuclei count [3] [%]	z-score [4, 13]	z-score [4, 14]	z-score [4, 15]	inhibition [5]	fluorescence slope [6]	NADPH fluorescence slope [7]	slope [8]	outcome [9]	inhibition [10]	inhibition [11]	inhibition [12]
CCCCCC#CCC#CCC#CCC#CCCCC(=O)O	542	-10.5% (inactive)	-23.3% (inactive)	92.5	-39.3% (inactive)	127	-0.772	0.757	0.0999	-0.493% (inactive)	-0.461 (inactive)	-0.000212 (active)	0.00468 (inactive)	inactive	2.88% (inactive)	11% (inactive)	33.2% (inactive)
CCN(CC)S(=O)(=O)c1cccc2c(N(C)C)cccc12	503	-2.1% (inactive)	14.8% (inactive)	95.3	-84.9% (inactive)	128	0.324	-0.162	1.65	0.671% (inactive)	-0.177 (active)	-1.3e-05 (inactive)	0.00311 (inactive)	inactive	25.1% (inactive)	-4.35% (inactive)	-4.09% (inactive)
O=C(C1=C(O)C(=O)N(c2ncccn2)C1c1cccc(Cl)c1)c1ccco1 (stereo not drawn)	454	-2.1% (inactive)	23.5% (inactive)	97.7	-61.9% (inactive)	138	0.991	-0.348	0.185	-4.7% (inactive)	-0.349 (inactive)	-2.5e-05 (inactive)	0.00586 (inactive)	inactive	3.84% (inactive)	11% (inactive)	1.21% (inactive)
Cc1cc(C)c(C#N)c(SCc2[nH]nc3c2C(c2ccccc2)C(C#N)=C(N)O3)n1 (stereo not drawn)	633	-7.7% (inactive)	5.8% (inactive)	104	-6.9% (inactive)	114	0.152	-0.343	0.203	-7.28% (inactive)	-0.571 (inactive)	2.5e-06 (inactive)	0.00484 (inactive)	inactive	31.6% (inactive)	12.1% (inactive)	20.3% (inactive)
COC(=O)c1cc(S(=O)(=O)N2CCOCC2)c(N2CCOCC2)cc1N1CCOCC1	427	-5.9% (inactive)	5% (inactive)	118	-21.7% (inactive)	129	-1.77	-0.115	0.265	-1.75% (inactive)	-0.409 (inactive)	-0.000135 (inactive)	0.00461 (inactive)	inactive	23.9% (inactive)	4.03% (inactive)	11% (inactive)
COC(=O)[C@@H](N)Cc1ccc(O)cc1	550	-6.9% (inactive)	4.1% (inactive)	91.1	-9.7% (inactive)	107	-0.0639	0.189	0.26	11.3% (inactive)	-0.496 (inactive)	-7.7e-05 (inactive)	0.00529 (inactive)	inactive	15.2% (inactive)	15.4% (inactive)	27.7% (inactive)
COC(=O)c1cc(Br)c(=O)n(CCc2ccc(F)cc2)c1	595	-7.1% (inactive)	-4.6% (inactive)	93.4	6.1% (inactive)	151	-0.681	0.872	1.23	1.9e-07% (inactive)	-0.324 (inactive)	-5.7e-05 (inactive)	0.00485 (inactive)	active; no signal in intestine only	-7.76% (inactive)	4.86% (inactive)	5.55% (inactive)
CN(C)c1nc(OCCOC(=O)Nc2ccc(Cl)cc2Cl)nc(N(C)C)n1	397	-14.7% (inactive)	-0.2% (inactive)	56.4	-100% (inactive)	122	0.138	0.513	-0.605	-5.26% (inactive)	-0.48 (inactive)	-8.2e-05 (inactive)	0.00682 (inactive)	inactive	-0.1% (inactive)	11.3% (inactive)	0.088% (inactive)
NS(=O)(=O)c1cc2c(cc1Cl)NC(CSCc1ccccc1)=NS2(=O)=O	643	-8.9% (inactive)	13.9% (inactive)	103	-78.7% (inactive)	116	-0.00243	-0.584	-0.561	9.37% (inactive)	-0.459 (inactive)	-7.8e-05 (inactive)	0.00625 (inactive)	inactive	2.85% (inactive)	10.8% (inactive)	33.9% (inactive)
Cc1nc(/N=C(\N)Nc2ccccc2)nc2ccccc12	304	2.5% (inactive)	-14% (inactive)	103	-112% (inactive)	110	0.361	0.688	0.354	-0.624% (inactive)	-0.38 (inactive)	2.3e-05 (inactive)	0.0057 (inactive)	inactive	7.3% (inactive)	-6.34% (inactive)	-21.7% (inactive)
CCCNC(=O)NS(=O)(=O)c1ccc(Cl)cc1	639	-5.9% (inactive)	14.1% (inactive)	84.6	-56.7% (inactive)	120	-0.235	0.988	1.2	-0.493% (inactive)	-0.477 (inactive)	-1.5e-05 (inactive)	0.00564 (inactive)	inactive	-16% (inactive) and -6.85% (inactive)	-0.0514% (inactive)	14.7% (inactive)
C[C@]12CC[C@H]3[C@@H](CCC4=CC(=O)CC[C@@]43C)[C@@H]1CC[C@@H]2C(=O)CO	632	-0.8% (inactive)	4.5% (inactive)	37.5	-114% (inactive)	118	-0.564	-1.57	-0.166	-2.46% (inactive)	-0.521 (inactive)	-1e-05 (inactive)	0.00387 (inactive)	inactive	-3.19% (inactive)	1.11% (inactive)	43.7% (inactive)
C[C@@H]1C[C@H]2[C@@H]3C[C@H](F)C4=CC(=O)C=C[C@]4(C)[C@@]3(F)[C@@H](O)C[C@]2(C)[C@@]1(O)C(=O)CO	647	-3.8% (inactive)	-18.8% (inactive)	42.3	-111% (inactive)	128	-1.38	0.0959	0.878	9.37% (inactive)	-0.535 (inactive)	-3.8e-05 (inactive)	0.00526 (inactive)	inactive	-6.12% (inactive)	-11.6% (inactive)	33.6% (inactive)
COc1ccccc1NC(=O)C1=C(C)NC(SCC(=O)c2ccc(C)cc2)=C(C#N)C1c1ccco1 (stereo not drawn)	529	-0.5% (inactive)	9.6% (inactive)	99.4	6.5% (inactive)	114	0.647	-0.415	1.41	-2.07% (inactive)	-0.481 (inactive)	-7.1e-05 (inactive)	0.00753 (inactive)	inactive	36.3% (inactive)	-17.3% (inactive)	-56.3% (inactive)
Cn1c(=O)c2c(ncn2CCO)n(C)c1=O	575	3.2% (inactive)	-12.9% (inactive)	102	-46.8% (inactive)	114	-1.46	-1.4	-0.23	1.38% (inactive)	-0.45 (inactive)	-4.4e-05 (inactive)	0.00454 (inactive)	inactive	-9.91% (inactive)	14.7% (inactive)	34.5% (inactive)
CC(C)N=c1cc2n(-c3ccc(Cl)cc3)c3ccccc3nc-2cc1Nc1ccc(Cl)cc1	636	-2.8% (inactive)	-9.9% (inactive)	102	-163% (inactive)	126	-0.698	-0.296	0.758	-0.493% (inactive)	-0.535 (inactive)	-1.6e-05 (inactive)	0.00125 (inactive)	active; weak signal in gallbladder and intestine	157% (active)	-7.35% (inactive)	33.1% (inactive)
CCCCOc1ccc(OCCCN2CCOCC2)cc1	589	6% (inactive)	7.5% (inactive)	94.3	-52.4% (inactive)	117	-0.745	-1.16	3.07	1.38% (inactive)	-0.49 (inactive)	-5.2e-05 (inactive)	0.00401 (inactive)	inactive	159% (active)	-7.75% (inactive)	-40.7% (inactive)
CC(=O)NS(=O)(=O)c1ccc(N)cc1	651	7.7% (inactive)	12.5% (inactive)	97.6	-106% (inactive)	120	-1.23	1.33	-0.291	14.6% (inactive)	-0.508 (inactive)	-4.5e-05 (inactive)	0.00641 (inactive)	inactive	46.5% (inactive)	11.7% (inactive)	26.8% (inactive)
CC(=O)N=c1sc(S(N)(=O)=O)nn1C	541	-11.9% (inactive)	7.8% (inactive)	88.8	-94% (inactive)	104	0.515	1.15	1.01	9.37% (inactive)	-0.454 (inactive)	-6.4e-05 (inactive)	0.00535 (inactive)	inactive	13.4% (inactive)	4.97% (inactive)	15.9% (inactive)
